aSyn 5UTR act = Activators via SNCA 5'UTR binding, MLPCN; alpha-synuclein 5'UTR reporter, activators screen; activity score, % (tested at 7.5 µM), hits read low; actives 7.1% (n = 300,000); AID 1814, 2009; in the data active means activity score below about -60%
* hit, by the source's call. These entries were drawn from the full list.

SMILES	aSyn 5UTR act
c1ccc(-c2cn(CC3CCCCC3)nn2)cc1	-200.0*
Clc1ccccc1Cn1nnc(-c2cccs2)n1	-99.6*
O=C(Nc1ccc(NC(=O)c2cc3ccccc3o2)cc1)c1ccco1	-94.7*
O=C(NNC(=S)Nc1cccc(Cl)c1)c1ccccc1OC(F)F	-82.9*
CCOc1ccc(S(=O)(=O)NCc2ccccn2)cc1NC(=O)c1ccccc1F	75.6
COc1ccc(-c2nc3cc([N+](=O)[O-])ccc3o2)cc1	-231.4*
Cc1sc(N/N=C/c2cccs2)nc1-c1ccccc1	-211.3*
Cc1ccc(N=Cc2ccc(N(C)C)cc2)cc1C	-123.2*
CN(Cc1ccc(F)cc1)C(=O)CCc1nnc(-c2ccccc2)o1	-90.5*
CC1CC1C(=O)OCC(=O)Nc1ccc(N=Nc2ccccc2)cc1 (stereo not drawn)	-107.2*
N#CC(C#N)=Cc1ccc(NC(=O)c2ccc(Br)cc2)cc1	-152.6*
Nc1c(N=Nc2ccccc2F)c(=O)[nH]n1-c1ccccc1	-125.3*
Cc1ccc(OCC(=O)O/N=C(\N)c2cccnc2)cc1	-88.1*
O=C(NCc1ccccc1)c1cc(-c2ccco2)on1	-96.8*
CC(C)COc1ccc(C(=O)Nc2sc3c(c2C(=O)O)CC(C)(C)OC3)cc1	62.6
S=C(Nc1nc2c(s1)CCCC2)NC1CC1	-92.3*
CCCNC(=O)c1oc2ccc3c(c2c1C)C(=O)CC(C)(C)O3	-89.2*
c1cncc(-c2nc3c(ccc4ccccc43)[nH]2)c1	-192.6*
NC(=O)C1=C[C@H](C2CCCCC2)C[C@H](OCc2ccc(CO)cc2)O1	-98.3*
Cc1cc(C)n2nc(C(=O)Nc3ccc4c(c3)CCC4)nc2n1	-101.5*
O=C(CCl)Nc1cccc2ncccc12	-95.4*
O=C(CSc1nnc(-c2ccc(Cl)cc2)o1)N1CCOCC1	-153.6*
COc1cccc(NC(=O)CN(C)C(=O)C2CCN(C(=O)c3ccccc3C)CC2)c1	-96.8*
CCC(C)NC(=O)c1ccc2c(Cl)c3c(nc2c1)CCC3 (stereo not drawn)	-163.9*
Cc1ccnc(S(=O)(=O)Cc2ccc([N+](=O)[O-])cc2)n1	-69.6*
SMILES	aSyn 5UTR act
CCN1CC(O)=C(c2nc3ccccc3s2)C1=N	-69.7*
CC1C/C(=C/c2ccncc2)C(=O)/C(=C/c2ccncc2)C1 (stereo not drawn)	-106.6*
CC(=O)NC(=S)Nc1sc2c(c1C#N)CCCCC2	-119.5*
Cc1cc(C(=O)COC(=O)C2=COCCO2)c(C)n1-c1cccc(F)c1	-156.1*
Cc1ccc2oc(-c3ccco3)nc2c1	-137.0*
Oc1ccc(/C=N/n2cc(-c3ccccc3)[nH]c2=S)cc1	-92.0*
CC(C)c1ccc2[nH]c3c(c2c1)[C@@H]1CCN2C(=O)CCC[C@H](C3)[C@H]12	-92.6*
Cc1ccc(-c2nc3ncccc3o2)cc1NC(=O)c1ccc([N+](=O)[O-])o1	-511.0*
O=C(CN1C(=O)c2ccccc2S1(=O)=O)c1ccccc1Cl	100.6
Cc1ccc(C(=O)O/N=C/c2c(N3CCOCC3)n(C)c3ccccc23)cc1	77.4
CN(C)S(=O)(=O)c1ccc(N2C(=O)CC2(/C=C/c2ccccc2)C(=O)NC2CCCC2)cc1 (stereo not drawn)	34.9
CC(=Nc1ccccc1)C1=C(O)CSC1=O	-94.6*
CCOc1ccc(N(CC(=O)Nc2ccc(C)cc2)S(C)(=O)=O)cc1	-113.0*
CC(/C=N/NC(=O)c1ccncc1)=C\c1ccc(C(C)C)cc1	-146.4*
Cc1nnc(SCC(=O)Nc2sc3c(c2C#N)CCCCC3)n1N	-74.1*
COc1ccc(NC(=O)Nc2ccccn2)cc1OC	-79.4*
Cc1cc(N)n(-c2cc(C)c3ccccc3n2)n1	-118.1*
CSc1ccccc1OCc1cc(C(=O)N(C)Cc2ccc(C)o2)no1	-123.3*
Cc1c(C(=O)Nc2cccc([N+](=O)[O-])c2)cnn1-c1ccccc1	-137.1*
Cc1cc(NC(=O)OC2CCCCC2)ccc1[N+](=O)[O-]	-189.6*
Clc1ccc2c(c1)C(C1=NCCN1)c1ccccc1CS2 (stereo not drawn)	78.7
Cc1ccc2oc(-c3ccc(NC(=O)c4ccc5c(c4)OCO5)cc3)nc2c1	-104.9*
Cn1c(/C=C/c2ccc(Cl)cc2Cl)c([N+](=O)[O-])c(=O)n(C)c1=O	-203.6*
CCc1ccc2c(c1)/C(=C/C(=O)c1cccs1)C(=O)N2	-65.0*
Cc1c(-c2ccc(Br)cc2)nc2ccccn12	-180.6*
SMILES	aSyn 5UTR act
O=C(Nc1ccc2c3c(cccc13)CC2)c1ccc(Br)o1	-76.3*
Cc1ccc(OCC(=O)Nc2nnn(C)n2)c(C)c1	-87.3*
O=C(c1cc(-c2ccc(Cl)cc2Cl)on1)N1CCCCCC1	-71.5*
C/C(=N\NC(=O)c1ccco1)c1ccc(NC(=O)c2cccs2)cc1	-105.8*
CCC(C)NC(=O)Cn1c(COc2ccc(Cl)cc2Cl)nc2ccccc21 (stereo not drawn)	-122.2*
CC(=C/c1ccco1)/C=N/N1CCN(c2ccccc2)CC1	-175.4*
Cc1cc(/C=C2/C(=N)N3C(c4ccccc4)=CSC3=NC2=O)c(C)n1-c1ccccc1	-80.7*
COc1cccc(NC(=O)/C=C/c2ccc([N+](=O)[O-])cc2)c1	-84.1*
Cc1ccc(NC(=O)c2cncc(Br)c2)nc1	-89.3*
Cc1nc2ccc(NC(=S)NCc3ccccc3)cc2nc1C	-80.3*
O=C(Nc1ccc(NC(=O)C2CC2)nc1)c1cccs1	-95.7*
COc1ccc(NC(=O)c2cccs2)c([N+](=O)[O-])c1	-160.6*
CCOc1ccc(NC(=O)c2ccc(CC)s2)c([N+](=O)[O-])c1	-168.2*
CCNS(=O)(=O)c1ccc(NC(=O)Nc2ccccc2OC)cc1	-79.2*
O=C(COC(=O)c1ccc(-c2nnc(-c3ccccc3)o2)cc1)c1ccccc1	-125.7*
CO/C([O-])=N/c1c[n+](-c2ccc(C)cc2)no1	-61.5*
COc1ccc(NC(=O)c2cccc([N+](=O)[O-])c2)cc1	-105.0*
COC(=O)c1sccc1NC(=O)/C=C/c1ccc(Cl)cc1Cl	-205.5*
COc1cc(/C=C/C(=O)CC(=O)/C=C/c2ccc(O)c(OC)c2)ccc1O	-84.7*
CC1CCCCN1C(=O)CSc1nc2ccsc2c(=O)n1Cc1ccccn1 (stereo not drawn)	-119.5*
Cc1nn(-c2nnc(NC3CCCCC3)nn2)c(C)c1Br	-164.8*
O=C(Nc1ccc(N2CCCCC2)cc1)c1ccc2c(c1)OCCO2	-86.7*
COc1ccccc1N1CCN(C2=Nc3cccc4cccc2c34)CC1	-181.4*
COc1cccc2sc3ccc(NCc4ccc5c(c4)OCO5)cc3c(=O)c12	-63.0*
COc1ccc(-c2cn3cccnc3n2)cc1Br	-66.1*
SMILES	aSyn 5UTR act
Cc1ccc(-c2csc(NC(=O)c3ccccc3F)c2C(=O)O)cc1	-102.2*
Cc1cccc(NC(=O)Cc2c(F)cccc2Cl)n1	-103.2*
COc1cc2cc3c(N)c(C(=O)NCc4ccco4)sc3nc2cc1OC	-284.2*
CCOc1ccc(-c2nc(CSCC(=O)N3CCN(c4cccc(OC)c4)CC3)c(C)o2)cc1	68.5
Nn1c(COc2ccc(Cl)cc2)nc2ccccc2c1=O	-66.8*
CCOC(=O)N1CCN(C(=O)CCSc2ccccc2)CC1	-108.4*
CCOc1ccc(NC(=O)NC(=O)N(C)S(=O)(=O)c2ccc(C)cc2)cc1	-81.6*
CCN(CC)C(=O)CCCOc1ccc(Cl)cc1Cl	-96.1*
C/C(=N\Nc1ncc(Cl)cc1Cl)c1ccc(OC(F)F)cc1	-62.0*
O=C(Nc1ccc([N+](=O)[O-])cc1)c1ccccc1	-121.6*
O=C(CCc1ccccc1)n1nc(-c2ccccc2)nc1NCc1ccco1	-67.1*
Cc1cc2nc(C3CCN(Cc4nnnn4Cc4cccs4)CC3)[nH]c2cc1C	63.0
O=C(COc1ccccc1)Nc1ccc(-c2nnc(-c3ccco3)o2)cc1	-83.9*
Cc1ccc(NC(=O)c2cnccn2)nc1	-77.6*
O=C(c1ccco1)N1CCN(c2ccc(F)cc2)CC1	-79.2*
Cc1ccc(-c2csc(NC(=O)c3cccc(S(=O)(=O)N4CCN(C)CC4)c3)n2)cc1	-65.8*

Screens from PubChem.
